According to PubChem BioAssay:
Active and inactive are the calls of the source. Unless noted, no stated cut-off is given here; in the data, active means inhibition above about 80%; inactive means the rest.

What was measured:
[1] = UWB1.289 ovarian carcinoma cell growth inhibition, synergistic combos for chromothripsis tumors, BGB or cisplatin combos (AID 1671456); conditions: UWB1.289 ovarian carcinoma cells, stronger effect = higher value;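 further: cells exposed to compound for four days; 0% = vehicle DMSO and 100% = killing by high DMSO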
[2] = LFS_MB_2R medulloblastoma cell growth inhibition, synergistic combos for chromothripsis tumors, cisplatin combos (AID 1671457); conditions: LFS_MB_2R medulloblastoma cells, stronger effect = higher value;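 further: cells exposed to compound for four days before readout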
[3] = MDA-MB-436 breast carcinoma cell growth inhibition, synergistic combos for chromothripsis tumors, BGB or cisplatin combos (AID 1671458; call rule not given here;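 further: cells exposed for 96 hours; 0% = vehicle DMSO and 100% = killing by high DMSO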); conditions: MDA-MB-436 breast carcinoma growth inhibition, drug combinations, stronger effect = higher value
[4] = UWB1.289_BRCA1 ovarian cancer growth, cell-based, BGB or cisplatin combinations (AID 1671459); conditions: UWB1.289 BRCA1 ovarian carcinoma, drug combinations, stronger effect = higher value
[5] = human astrocyte viability loss, single and combined drugs, cytotoxicity control for chromothriptic childhood tumor combination screen, cell-based, BGB or cisplatin IC20 combos (AID 1671460); conditions: Human astrocytes, drug combinations, stronger effect = higher value;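 further: cells exposed to compounds for 96 hours before viability readout; 0% = vehicle and 100% = killing control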
[6] = growth inhibition of BT084 medulloblastoma cells, cell-based, ICGC_MB145, cisplatin and BGB IC40 combos (AID 1671461); conditions: drug combinations, stronger effect = higher value;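 further: cells exposed to drugs for 96 hours; 0% = vehicle DMSO and 100% = high DMSO full killing control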
[7] = growth inhibition of RCMB18 medulloblastoma cells, cell-based, cisplatin and BGB IC40 combos (AID 1671462); conditions: stronger effect = higher value;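 further: cells exposed to compound for four days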
[8] = growth inhibition of CRL1545 osteosarcoma cells, cell-based, cisplatin and BGB IC20 combos (AID 1671464); conditions: stronger effect = higher value;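 further: cells exposed to compound for 96 hours before readout; 0% = vehicle DMSO and 100% = high DMSO killing control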
F380Y = experiment: modulators of BK channel variants, profiling panel, selectivity assay, cell-based, U2OS BacMam, thallium flux, beta subunits (AID 1259406;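 active means thallium flux through the channel raised or lowered by more than 3 SD from vehicle-only wells, actives on both sides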;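 further: initial slope of Thallos dye fluorescence rise after thallium is added; log ratio against the mean of 0.3% DMSO vehicle wells on the same plate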); conditions: at 30 µM
F380Y/beta1 = experiment: as above; conditions: at 30 µM
[9] = measured here: inhibition with BGB combination, at 0.05 µM
[10] = measured here: inhibition with cisplatin combination, at 0.05 µM
[11] = measured here: combination with cisplatin, at 0.5 µM
[12] = measured here: combination with cisplatin, at 5 µM
[13] = measured here: BGB combination, at 0.5 µM
[14] = measured here: BGB combination, at 5 µM
[15] = measured here: cisplatin combination, at 0.5 µM
[16] = measured here: cisplatin combination, at 5 µM
[17] = BGB combination, concentration series, at 5 µM
[18] = cisplatin combination, concentration series, at 5 µM
[19] = measured here: combo with BGB IC20, at 0.5 µM
[20] = measured here: combo with cisplatin IC20, at 0.5 µM
[21] = cisplatin combination, at 0.5 µM
[22] = measured here: BGB IC40 combination 0.05 uM, at 0.05 µM
[23] = measured here: BGB IC40 combination, at 0.05 µM
[24] = measured here: with BGB IC20 combination, at 0.5 µM
[25] = measured here: with cisplatin IC20 combination, at 0.5 µM

In the case of `Nc1nc(=S)c2[nH]cnc2[nH]1`, the inhibition ([1]; at 0.5 µM) is reported as 63.1% (inactive), the inhibition [1, 9] is reported as -17.4% and the inhibition [1, 10] is reported as -1.37%. The inhibition ([2]; at 0.5 µM) was -15.5% (inactive), the inhibition [2, 11] was -18.2% and the inhibition [2, 12] was -6.5%. For the same compound, the inhibition ([3]; at 0.5 µM) was 15.1% (inactive), the inhibition [3, 13] was 4.09% and the inhibition [3, 14] was 52.8%. For the same compound, the inhibition [3, 15] was 11.9%, the inhibition [3, 16] was 66.7% and the inhibition [4, 17] was 113%. For the same compound, the inhibition ([4]; at 0.5 µM) was 63.6% (inactive), the inhibition [4, 18] was 110% and the inhibition ([5]; at 0.5 µM) was 4.77% (inactive). For the same compound, the inhibition [5, 19] was -3.14%, the inhibition [5, 20] was 8.25% and the inhibition ([6]; at 0.5 µM) was -17.7% (inactive). It also gave an inhibition [6, 21] of -11.9%, an inhibition ([6]; cisplatin combination, at 5 µM) of 0.406% and an inhibition [6, 22] of 0.063%. For the same compound, the inhibition ([6]; single agent, at 5 µM) was 26.6%, the inhibition ([7]; at 0.5 µM) was -16.7% (inactive) and the inhibition ([7]; cisplatin combo, at 5 µM) was -5.08%. For the same compound, the inhibition [7, 23] was -23.1%, the inhibition [7, 11] was 12.6% and the inhibition ([7]; single agent, at 5 µM) was -10.3%. For the same compound, the inhibition ([8]; at 0.5 µM) was -1.16% (inactive), the inhibition [8, 24] was -1.16% and the inhibition [8, 25] was -1.16%. It also gave an inhibition ([8]; single agent, at 0.05 µM) of -14.2% and an inhibition ([8]; single agent, at 5 µM) of 77.7%.
In the case of `COc1ccc(CN2CCN(C(c3ccc(F)cc3)c3ccc(F)cc3)CC2)c(OC)c1OC`, the log fold change Tl+ flux (F380Y) is reported as -0.0546 (inactive) and the log fold change Tl+ flux (F380Y/beta1) is reported as 0.0295 (inactive).
In the case of `C[C@H]1COc2c(C3(N)CC3)c(F)cc3c(=O)c(C(=O)O)cn1c23`, the inhibition ([1]; at 0.5 µM) is reported as 2.11% (inactive), the inhibition [1, 9] is reported as -7.87% and the inhibition [1, 10] is reported as -10.7%. The inhibition ([2]; at 0.5 µM) was -20.7% (inactive), the inhibition [2, 11] was -28.1% and the inhibition [2, 12] was -123%. For the same compound, the inhibition ([3]; at 0.5 µM) was -24.5% (inactive), the inhibition [3, 13] was -30.5% and the inhibition [3, 14] was -26.3%. The inhibition [3, 15] was -33.6%, the inhibition [3, 16] was 0.273% and the inhibition [4, 17] was -9.44%. The inhibition ([4]; at 0.5 µM) was -1.55% (inactive), the inhibition [4, 18] was -1.09% and the inhibition ([5]; at 0.5 µM) was 5.46% (inactive). For the same compound, the inhibition [5, 19] was 4.83%, the inhibition [5, 20] was -0.547% and the inhibition ([6]; at 0.5 µM) was -36.3% (inactive). For the same compound, the inhibition [6, 21] was -17.3%, the inhibition ([6]; cisplatin combination, at 5 µM) was -31.8% and the inhibition [6, 22] was 22.3%. The inhibition ([6]; single agent, at 5 µM) was -28.3%, the inhibition ([7]; at 0.5 µM) was -18.8% (inactive) and the inhibition ([7]; cisplatin combo, at 5 µM) was -20.9%. It also gave an inhibition [7, 23] of -11.8%, an inhibition [7, 11] of -24.3% and an inhibition ([7]; single agent, at 5 µM) of -38.1%. The inhibition ([8]; at 0.5 µM) was 9.56% (inactive), the inhibition [8, 24] was -3.27% and the inhibition [8, 25] was 14.1%. For the same compound, the inhibition ([8]; single agent, at 0.05 µM) was -13.5%, the inhibition ([8]; single agent, at 5 µM) was 10.7% and the log fold change Tl+ flux (F380Y) was -0.0868 (inactive). For the same compound, the log fold change Tl+ flux (F380Y/beta1) was 0.0568 (inactive).
In the case of `CC(N)C12CC3CC(CC(C3)C1)C2` (configuration not stated), the inhibition ([1]; at 0.5 µM) is reported as -6.71% (inactive), the inhibition [1, 9] is reported as -27.7% and the inhibition [1, 10] is reported as -16.3%. The inhibition ([2]; at 0.5 µM) was -18.8% (inactive), the inhibition [2, 11] was -16.8% and the inhibition [2, 12] was -59.2%. The inhibition ([3]; at 0.5 µM) was -35.4% (inactive), the inhibition [3, 13] was -21.6% and the inhibition [3, 14] was -29.1%. The inhibition [3, 15] was -60.5%, the inhibition [3, 16] was -34.4% and the inhibition [4, 17] was -31.1%. For the same compound, the inhibition ([4]; at 0.5 µM) was -16.9% (inactive), the inhibition [4, 18] was 2.74% and the inhibition ([5]; at 0.5 µM) was -10.5% (inactive). For the same compound, the inhibition [5, 19] was -8.28%, the inhibition [5, 20] was -5.35% and the inhibition ([6]; at 0.5 µM) was -35.2% (inactive). For the same compound, the inhibition [6, 21] was -18.2%, the inhibition ([6]; cisplatin combination, at 5 µM) was -3.55% and the inhibition [6, 22] was 9.42%. The inhibition ([6]; single agent, at 5 µM) was -34.6%, the inhibition ([7]; at 0.5 µM) was -21.2% (inactive) and the inhibition ([7]; cisplatin combo, at 5 µM) was -32.4%. For the same compound, the inhibition [7, 23] was -22.9%, the inhibition [7, 11] was -18.2% and the inhibition ([7]; single agent, at 5 µM) was -26.9%. For the same compound, the inhibition ([8]; at 0.5 µM) was -36.2% (inactive), the inhibition [8, 24] was -19.2% and the inhibition [8, 25] was -48%. For the same compound, the inhibition ([8]; single agent, at 0.05 µM) was -83.2%, the inhibition ([8]; single agent, at 5 µM) was 0.3% and the log fold change Tl+ flux (F380Y) was 0.00103 (inactive). For the same compound, the log fold change Tl+ flux (F380Y/beta1) was 0.0203 (inactive).
